Data taken from PubChem BioAssay (NCI).
This is part of a sample that, as a whole, favours compounds with a hit. Of some 79,000 tested, about 15% had one in any assay. The source made the active and inactive calls. No stated cut-off is given here; in the data, active means growth inhibition above about 70%; inactive means the rest.

Tests used:
[1] = NCI Yeast Anticancer Drug Screen. Data for the rad52 strain (AID 147);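 further: 0% = growth of vehicle-treated control cultures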; conditions: S. cerevisiae rad52 mutant growth inhibition, hits give high values
Method in brief: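 Screen used a yeast mutant impaired in DNA repair. After compound exposure, growth was measured. Values reflect inhibition compared with vehicle-treated cells.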

[2] = NCI Yeast Anticancer Drug Screen. Data for the wt1 strain (AID 149);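 further: 0% = growth of vehicle-treated wt1 cultures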; conditions: S. cerevisiae wt1 strain (SPY 50644) growth inhibition, hits give high values
Method in brief: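 Each compound is tested on wt1 yeast and the loss of growth versus vehicle gives the inhibition value.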

[3] = NCI Yeast Anticancer Drug Screen. Data for the rad50EPP+ strain (AID 151);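 further: 0% = growth of vehicle-treated control cultures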; conditions: S. cerevisiae rad50 mutant strain, hits give high values
Method in brief: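 Exposing the rad50EPP+ strain to each compound, growth was compared with vehicle-only cultures to give inhibition.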

[4] = NCI Yeast Anticancer Drug Screen. Data for the mgt1 strain (AID 153); conditions: S. cerevisiae mgt1 mutant growth inhibition, hits give high values
Method in brief: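 Genetically defined yeast (mgt1) treated with compound; inhibition of growth expressed against vehicle-treated controls.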

[5] = NCI Yeast Anticancer Drug Screen. Data for the rad50 strain (AID 155);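 further: 0% = growth of vehicle-only cultures of the same strain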; conditions: S. cerevisiae rad50 strain growth inhibition, hits give high values
Method in brief: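 Vehicle-treated cultures provide the reference for the growth inhibition reported for compound-exposed, repair-deficient yeast.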

[6] = NCI Yeast Anticancer Drug Screen. Data for the mec2-1 strain (AID 157); conditions: S. cerevisiae mec2-1 strain, hits give high values
Method in brief: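 Readout is yeast growth inhibition, normalised to vehicle-treated controls, in the mec2-1 strain exposed to compound.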

[7] = NCI Yeast Anticancer Drug Screen. Data for the rad14 strain (AID 159);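 further: 0% = growth of vehicle-treated control cultures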; conditions: S. cerevisiae rad14 strain growth inhibition, hits give high values
Method in brief: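 Inhibition of growth is reported for a repair-deficient yeast mutant following compound treatment, calculated relative to cultures that received vehicle.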

[8] = NCI Yeast Anticancer Drug Screen. Data for the sgs1 mgt1 strain (AID 161);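 further: 0% = growth of cultures given vehicle only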; conditions: S. cerevisiae sgs1 mgt1 strain, hits give high values
Method in brief: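 This yeast growth screen uses a strain with defined DNA-repair lesions; compound-treated growth is compared with vehicle-treated growth.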

[9] = NCI Yeast Anticancer Drug Screen. Data for the CLN2oe strain (AID 163);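 further: 0% = growth of vehicle-only control cultures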; conditions: S. cerevisiae CLN2oe strain, hits give high values
Method in brief: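 Values reflect how much compound exposure reduced yeast growth, referenced to vehicle-exposed cells. Assay organism is a strain with a defined genetic change affecting cell-cycle control.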

[10] = NCI Yeast Anticancer Drug Screen. Data for the cln2 rad14 strain (AID 165);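 further: 0% = growth equal to vehicle treated cultures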; conditions: S. cerevisiae cln2 rad14 strain, hits give high values
Method in brief: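 Relative to vehicle controls, growth inhibition of compound-treated cln2 rad14 yeast was recorded.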

[11] = NCI Yeast Anticancer Drug Screen. Data for the bub3 strain (AID 167); conditions: S. cerevisiae bub3 mutant strain, hits give high values
Method in brief: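 Mutant yeast screening strain plus compound; vehicle-treated cultures serve as the 0% inhibition reference.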

[12] = NCI Yeast Anticancer Drug Screen. Data for the wt2 strain (AID 169); conditions: S. cerevisiae wt2 strain growth inhibition, hits give high values
Method in brief: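 Values express reduction in yeast growth under compound treatment, referenced to vehicle-treated cells.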

[13] = NCI Yeast Anticancer Drug Screen. Data for the mlh1 strain (AID 171);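 further: 0% = growth of vehicle-treated control cultures of the same strain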; conditions: S. cerevisiae mlh1 strain growth inhibition, hits give high values
Method in brief: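 Steps: expose the defined-mutant yeast strain to compound; expose a parallel culture to vehicle; measure growth; express compound effect as inhibition relative to the vehicle culture.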

[14] = NCI Yeast Anticancer Drug Screen. Data for the sgs1 strain (AID 173);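 further: 0% = growth of vehicle-only control cultures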; conditions: S. cerevisiae sgs1 mutant, hits give high values
Method in brief: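 Treat defined-mutant yeast with compound; measure growth; calculate inhibition relative to vehicle-treated cells.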

[15] = NCI Yeast Anticancer Drug Screen. Data for the mlh1 rad18 strain (AID 175); conditions: S. cerevisiae mlh1 rad18 strain growth inhibition, hits give high values
Method in brief: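 Test agents were incubated with a yeast strain of defined genotype (DNA damage repair defect). Inhibition of growth was derived by comparison with vehicle-exposed cultures.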

[16] = NCI Yeast Anticancer Drug Screen. Data for the rad18 strain (AID 177); conditions: S. cerevisiae rad18 mutant growth inhibition, hits give high values
Method in brief: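 A genetically defined yeast mutant impaired in DNA damage repair was treated with test compounds, then its growth was measured against cultures receiving vehicle alone.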

[17] = at 5.0 µM (retest, dose inferred, filed as 0.5)
[18] = at 50.0 µM (retest, dose inferred, filed as 5.0)

Measured: growth inhibition

O=CNc1ccc2c(c1)C(=O)c1ccccc1-2
inactive: [1]; at 1.2 µM 8% | [1]; at 3.7 µM 15% | [1]; at 11.0 µM 40% | [2]; at 1.2 µM -2% | [2]; at 3.7 µM -1% | [2]; at 11.0 µM 8% | [2]; at 33.0 µM 27% | [3]; at 1.2 µM 5% | [3]; at 3.7 µM 12% | [3]; at 11.0 µM 26% | [4]; at 1.2 µM 4% | [4]; at 3.7 µM 5% | [4]; at 11.0 µM 9% | [4]; at 33.0 µM 47% | [5]; at 1.2 µM 13% | [5]; at 3.7 µM 22% | [5]; [17] 7% | [5]; at 11.0 µM 37% | [6]; at 1.2 µM 3% | [6]; at 3.7 µM 4% | [6]; [17] 6% | [6]; at 11.0 µM 3% | [6]; at 33.0 µM 36% | [6]; [18] 37% | [6]; at 50.0 µM 37.7% | [7]; at 1.2 µM 5% | [7]; at 3.7 µM 9% | [7]; at 11.0 µM 14% | [7]; at 33.0 µM 46% | [8]; [17] 5% | [8]; [18] 55% | [8]; at 50.0 µM 19.3% | [9]; at 1.2 µM 10% | [9]; at 3.7 µM 10% | [9]; at 11.0 µM 18% | [9]; at 33.0 µM 37% | [10]; [17] -15% | [10]; [18] -5% | [10]; at 50.0 µM 26.8% | [11]; at 1.2 µM 9% | [11]; at 3.7 µM 0% | [11]; [17] -6% | [11]; at 11.0 µM 16% | [11]; at 33.0 µM 61% | [11]; [18] 66% | [11]; at 50.0 µM 62.9% | [12]; at 1.2 µM -2% | [12]; at 3.7 µM 0% | [12]; at 11.0 µM 8% | [12]; at 33.0 µM 48% | [13]; at 1.2 µM 3% | [13]; at 3.7 µM 10% | [13]; at 11.0 µM 16% | [14]; at 1.2 µM -2% | [14]; at 3.7 µM 0% | [14]; at 11.0 µM 6% | [14]; at 33.0 µM 52% | [15]; [17] 4% | [15]; [18] 61% | [15]; at 50.0 µM 69.5% | [16]; at 1.2 µM 2% | [16]; at 3.7 µM 3% | [16]; at 11.0 µM 7% | [16]; at 33.0 µM 52%
active: [1]; at 33.0 µM 94% | [1]; at 100.0 µM 97% | [2]; at 100.0 µM 85% | [3]; at 33.0 µM 86% | [3]; at 100.0 µM 95% | [4]; at 100.0 µM 97% | [5]; at 33.0 µM 93% | [5]; [18] 75% | [5]; at 50.0 µM 94.2% | [5]; at 100.0 µM 96% | [6]; at 100.0 µM 95% | [7]; at 100.0 µM 96% | [9]; at 100.0 µM 75% | [11]; at 100.0 µM 87% | [12]; at 100.0 µM 96% | [13]; at 33.0 µM 72% | [13]; at 100.0 µM 97% | [14]; at 100.0 µM 94% | [16]; at 100.0 µM 94%

O=C1OC(=O)C2CCCC3CCCC1C32 (stereo unspecified)
inactive: [1]; at 1.2 µM 23% | [1]; at 3.7 µM 67% | [2]; at 1.2 µM 7% | [2]; at 3.7 µM 51% | [3]; at 1.2 µM 42% | [3]; at 3.7 µM 54% | [4]; at 1.2 µM 34% | [4]; at 3.7 µM 48% | [5]; at 1.2 µM 17% | [5]; at 3.7 µM 68% | [5]; [17] -10% | [5]; at 50.0 µM 39% | [6]; at 1.2 µM 39% | [6]; at 3.7 µM 33% | [6]; [17] -8% | [6]; at 50.0 µM 36.8% | [7]; at 1.2 µM 17% | [7]; at 3.7 µM 28% | [7]; at 11.0 µM 47% | [8]; [17] -21% | [8]; [18] 10% | [8]; at 50.0 µM 55.1% | [9]; at 1.2 µM 40% | [10]; [17] 15% | [10]; at 50.0 µM 20.8% | [11]; at 1.2 µM 28% | [11]; at 3.7 µM 66% | [11]; [17] 53% | [12]; at 1.2 µM 36% | [12]; at 3.7 µM 62% | [13]; at 1.2 µM 44% | [13]; at 3.7 µM 64% | [14]; at 1.2 µM 26% | [15]; [17] 31% | [15]; at 50.0 µM 26.9% | [16]; at 1.2 µM 25% | [16]; at 3.7 µM 67%
active: [1]; at 11.0 µM 85% | [1]; at 33.0 µM 90% | [1]; at 100.0 µM 97% | [2]; at 11.0 µM 83% | [2]; at 33.0 µM 90% | [2]; at 100.0 µM 97% | [3]; at 11.0 µM 75% | [3]; at 33.0 µM 90% | [3]; at 100.0 µM 95% | [4]; at 11.0 µM 82% | [4]; at 33.0 µM 87% | [4]; at 100.0 µM 96% | [5]; at 11.0 µM 93% | [5]; at 33.0 µM 96% | [5]; [18] 97% | [5]; at 100.0 µM 96% | [6]; at 11.0 µM 71% | [6]; at 33.0 µM 95% | [6]; [18] 99% | [6]; at 100.0 µM 97% | [7]; at 33.0 µM 87% | [7]; at 100.0 µM 94% | [9]; at 3.7 µM 71% | [9]; at 11.0 µM 95% | [9]; at 33.0 µM 97% | [9]; at 100.0 µM 96% | [10]; [18] 98% | [11]; at 11.0 µM 93% | [11]; at 33.0 µM 96% | [11]; [18] 99% | [11]; at 50.0 µM 71.5% | [11]; at 100.0 µM 97% | [12]; at 11.0 µM 80% | [12]; at 33.0 µM 89% | [12]; at 100.0 µM 96% | [13]; at 11.0 µM 93% | [13]; at 33.0 µM 96% | [13]; at 100.0 µM 97% | [14]; at 3.7 µM 78% | [14]; at 11.0 µM 93% | [14]; at 33.0 µM 94% | [14]; at 100.0 µM 98% | [15]; [18] 98% | [16]; at 11.0 µM 94% | [16]; at 33.0 µM 94% | [16]; at 100.0 µM 97%
